Laboratory results from PubChem BioAssay AID1159580 (chemical genetic matrix, 2015).
About 2,000 (36%) of roughly 5,500 compounds were called active. Not shown: some 18% with an inconclusive outcome. Rule as the data show it: active = normalized growth mostly below about 0.91 (no sharp cut-off); inconclusive = no clear call, values can overlap the other calls; inactive = mostly above about 0.92. The list shows a part of the results.

Experiment: chemical genetic growth profiling, strain panel (AID 1159580);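 also: tested at 20 µM; growth read once vehicle control cultures reached saturation at 30 °C; 1 = growth at the plate median or of vehicle wells; lower values mean less growth of the strain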
Conditions: S. cerevisiae deletion strains, growth OD
[1] = locus YHR030C, strain SLT2, active compounds read low
[2] = locus YHR079C, strain IRE1, active compounds read low
[3] = locus YJL095W, strain BCK1, active compounds read low
[4] = locus YJR066W, strain TOR1, active compounds read low
[5] = locus YLR113W, strain HOG1, active compounds read low
[6] = locus YNL183C, strain NPR1, active compounds read low
[7] = locus YOR231W, strain MKK1, active compounds read low
[8] = locus YPL256C, strain CLN2, active compounds read low

Measured: normalized growth

Cc1[nH]c(C)c(Cl)c(=O)c1Cl
inactive: locus YAL021C, strain ccr4, active compounds read low 1.01 | locus YAL026C, strain drs2, active compounds read low 1.01 | locus YAL030W, strain snc1, active compounds read low 0.998 | locus YBL061C, strain skt5, active compounds read low 1 | locus YBR009C, strain hhf1, active compounds read low 1.03 | locus YBR023C, strain chs3, active compounds read low 1 | locus YBR171W, strain sec66, active compounds read low 1 | locus YBR231C, strain swc5, active compounds read low 0.996 | locus YBR279W, strain paf1, active compounds read low 0.999 | locus YCL011C, strain gbp2, active compounds read low 1.01 | locus YCL016C, strain dcc1, active compounds read low 0.997 | locus YCL061C, strain MRC1, active compounds read low 0.998 | locus YCL069W, strain vba3, active compounds read low 0.997 | locus YCR088W, strain abp1, active compounds read low 1 | locus YDL005C, strain med2, active compounds read low 1.01 | locus YDL040C, strain nat1, active compounds read low 1 | locus YDR001C, strain nth1, active compounds read low 0.994 | locus YDR069C, strain doa4, active compounds read low 1.02 | locus YDR137W, strain rgp1, active compounds read low 1.01 | locus YDR159W, strain sac3, active compounds read low 0.981 | locus YDR195W, strain ref2 0.962 | locus YDR297W, strain sur2, active compounds read low 1.01 | locus YDR334W, strain swr1, active compounds read low 1 | locus YDR335W, strain msn5, active compounds read low 1 | locus YDR392W, strain spt3, active compounds read low 1.03 | locus YEL003W, strain gim4, active compounds read low 1.01 | locus YEL037C, strain rad23, active compounds read low 0.999 | locus YEL061C, strain CIN8 (second series), active compounds read low 1.01 | locus YER015W, strain faa2, active compounds read low 0.999 | locus YER016W, strain bim1, active compounds read low 0.995 | locus YER111C, strain swi4, active compounds read low 0.999 | locus YER155C, strain BEM2 (second series), active compounds read low 1.01 | locus YFR010W, strain ubp6, active compounds read low 1.01 | locus YGL167C, strain pmr1, active compounds read low 0.999 | locus YGL173C, strain kem1, active compounds read low 1 | locus YGL227W, strain vid30, active compounds read low 0.996 | locus YGL240W, strain doc1, active compounds read low 0.998 | locus YGL253W, strain hxk2, active compounds read low 1.01 | locus YHR013C, strain ard1, active compounds read low 0.979 | locus YHR027C, strain rpn1, active compounds read low 0.992 | [1] 1.04 | [2] 1.03 | locus YHR142W, strain chs7, active compounds read low 1.01 | locus YJL092W, strain hpr5, active compounds read low 0.996 | locus YJL095W, strain BCK1 (second series), active compounds read low 0.998 | [3] 0.983 | locus YJL115W, strain asf1, active compounds read low 1.01 | locus YJL129C, strain trk1, active compounds read low 0.992 | locus YJL154C, strain vps35, active compounds read low 0.999 | locus YJL164C, strain tpk1, active compounds read low 1.01 | locus YJL166W, strain qcr8, active compounds read low 1.01 | [4] 0.986 | locus YKL160W, strain elf1, active compounds read low 1 | locus YKR026C, strain gcn3, active compounds read low 1 | locus YKR091W, strain srl3, active compounds read low 1 | locus YLL001W, strain dnm1, active compounds read low 1 | locus YLL026W, active compounds read low 1 | locus YLL041C, strain sdh2, active compounds read low 1 | locus YLR027C, strain aat2, active compounds read low 1.01 | [5] 0.98 | locus YLR221C, strain rsa3, active compounds read low 0.997 | locus YLR258W, strain gsy2, active compounds read low 0.995 | locus YLR262C, strain YPT6 (second series), active compounds read low 1.03 | locus YLR320W, strain mms22, active compounds read low 1 | locus YLR342W, strain FKS1, active compounds read low 1 | locus YLR357W, strain rsc2, active compounds read low 1 | locus YLR370C, strain arc18, active compounds read low 0.998 | locus YLR384C, strain iki3, active compounds read low 0.995 | locus YML120C, strain ndi1, active compounds read low 1.01 | locus YMR058W, strain fet3, active compounds read low 1.01 | locus YMR125W, strain sto1, active compounds read low 0.994 | locus YMR129W, active compounds read low 0.993 | locus YMR205C, strain PFK2, active compounds read low 0.988 | locus YMR231W, strain pep5, active compounds read low 0.991 | locus YNL071W, strain lat1, active compounds read low 1 | [6] 0.972 | locus YNL209W, strain ssb2, active compounds read low 1.01 | locus YNL248C, strain rpa49, active compounds read low 1.01 | locus YNL322C, strain KRE1 (second series), active compounds read low 0.999 | locus YNR049C, strain mso1, active compounds read low 1 | locus YOR001W, strain rrp6, active compounds read low 1.01 | locus YOR070C, strain gyp1, active compounds read low 1.01 | locus YOR080W, strain dia2, active compounds read low 0.991 | locus YOR083W, strain WHI5, active compounds read low 1.01 | locus YOR106W, strain vam3, active compounds read low 1.02 | [7] 0.999 | locus YOR265W, strain rbl2, active compounds read low 1.01 | locus YOR270C, strain vph1, active compounds read low 1 | locus YOR290C, strain snf2, active compounds read low 0.999 | locus YPL051W, strain arl3, active compounds read low 1.01 | locus YPL078C, strain atp4, active compounds read low 1 | locus YPL106C, strain sse1, active compounds read low 1 | locus YPL240C, strain hsp82, active compounds read low 0.991 | [8] 1.02

CC(=O)CSc1nnc(-c2ccc(C(C)(C)C)cc2)n1-c1ccc(Cl)cc1
inactive: locus YAR019C, strain CDC15, active compounds read low 0.982 | locus YBL105C, strain PKC1, active compounds read low 0.974 | locus YBR135W, strain CKS1, active compounds read low 0.973 | locus YBR136W, strain MEC1, active compounds read low 0.987 | locus YBR160W, strain CDC28, active compounds read low 0.976 | locus YDL017W, strain CDC7, active compounds read low 0.983 | locus YDL028C, strain MPS1, active compounds read low 0.976 | locus YDL101C, strain DUN1, active compounds read low 0.974 | locus YDL108W, strain KIN28, active compounds read low 0.982 | locus YDL132W, strain cdc53, active compounds read low 0.972 | locus YDL214C, strain PRR2, active compounds read low 0.959 | locus YDR052C, strain DBF4, active compounds read low 0.986 | locus YDR054C, strain cdc34, active compounds read low 0.971 | locus YDR226W, strain ADK1, active compounds read low 0.973 | locus YDR477W, strain SNF1, active compounds read low 0.958 | locus YER123W, strain YCK3, active compounds read low 0.953 | locus YER133W, strain GLC7, active compounds read low 0.969 | locus YFL009W, strain cdc4, active compounds read low 0.977 | locus YFL029C, strain CAK1, active compounds read low 0.987 | locus YFR003C, strain YPI1, active compounds read low 0.984 | locus YFR019W, strain FAB1, active compounds read low 1 | locus YFR028C, strain CDC14, active compounds read low 0.977 | locus YGR040W, strain KSS1, active compounds read low 0.965 | locus YGR052W, strain FMP48, active compounds read low 1.02 | locus YGR092W, strain DBF2, active compounds read low 0.987 | [2] 0.99 | locus YHR082C, strain KSP1, active compounds read low 1.04 | locus YHR205W, strain SCH9, active compounds read low 0.976 | locus YIL147C, strain SLN1, active compounds read low 0.983 | [3] 0.926 | locus YJL128C, strain PBS2, active compounds read low 0.927 | locus YJL157C, strain FAR1, active compounds read low 0.986 | locus YJR016C, strain ILV3, active compounds read low 0.982 | locus YJR066W, strain TOR1 (second series), active compounds read low 0.984 | [4] 0.972 | locus YKL048C, strain ELM1, active compounds read low 0.969 | locus YKL067W, strain YNK1, active compounds read low 0.947 | locus YKL101W, strain HSL1, active compounds read low 0.973 | locus YKL193C, strain SDS22, active compounds read low 0.981 | locus YKL203C, strain TOR2, active compounds read low 1.05 | [5] 0.914 | locus YLR133W, strain CKI1, active compounds read low 0.99 | locus YLR403W, strain SFP1, active compounds read low 0.984 | locus YML070W, strain DAK1, active compounds read low 0.97 | locus YMR001C, strain CDC5, active compounds read low 0.985 | locus YMR205C, strain PFK2 (second series), active compounds read low 0.97 | locus YMR277W, strain FCP1, active compounds read low 0.978 | locus YNL006W, strain LST8, active compounds read low 0.98 | locus YNL020C, strain ARK1, active compounds read low 0.999 | locus YNL161W, strain CBK1, active compounds read low 0.984 | [6] 1.01 | locus YNL207W, strain RIO2, active compounds read low 0.988 | locus YNL222W, strain SSU72, active compounds read low 0.97 | locus YNL307C, strain MCK1 (second series), active compounds read low 0.996 | locus YOL078W, strain AVO1, active compounds read low 0.984 | locus YOL136C, strain PFK27, active compounds read low 0.983 | locus YOR061W, strain CKA2, active compounds read low 0.976 | locus YOR119C, strain RIO1, active compounds read low 0.98 | [7] 0.97 | locus YOR329C, strain SCD5, active compounds read low 0.977 | locus YPL031C, strain PHO85, active compounds read low 0.953 | locus YPL153C, strain RAD53, active compounds read low 0.972 | locus YPL204W, strain HRR25, active compounds read low 0.958 | locus YPL209C, strain IPL1, active compounds read low 0.984 | [8] 0.918 | locus YPR025C, strain CCL1, active compounds read low 0.976 | locus YPR106W, strain ISR1, active compounds read low 0.974 | locus YPR111W, strain DBF20, active compounds read low 0.965 | strain NNK1, active compounds read low 0.997 | strain TSCII, active compounds read low 0.99
active: [1] 0.797
